In PubChem BioAssay AID745 (Emory University Molecular Libraries Screening Center, 2007):
Among all 33,000 compounds or so, about 40 (0.1%) were called active. Rule as the data show it: active = z-score below about -3; inactive = the rest. Many of the other results were omitted from the sample, so actives are more common in it than they were.

Assay: inhibitors of measles virus growth in cells, primary screen, measles RdRp inhibitor project, cell-based, single point, HTS (AID 745)
Settings: infected Vero cells, GFP fluorescence, 64 h; active compounds read low

z-score, inactive:
CCC(C)NC(=O)C1(C)CCC(=O)N1CCN1CCCCCC1 (stereo not drawn) -0.27, O=C(Nc1ccccc1-c1nc2ccccc2s1)c1ccc(S(=O)(=O)N2CCCCCC2)cc1 0.69, O=[N+]([O-])c1ccc(C=Nc2ccc(-c3nc4ccccc4o3)cc2)s1 -1.32, COC(=O)c1c(NC(=O)Cn2cnc([N+](=O)[O-])n2)sc2c1CCCC2 -0.06, O=C(c1ccc(-n2c(=S)[nH]c3ccccc3c2=O)cc1)N1CCN(C2CCCCC2)CC1 -0.06, CC(C)(C)c1nnc(Nc2ccc3c(c2)OCO3)[nH]c1=O -0.67, CCCCN(C)Cc1c(O)ccc2c(=O)c(Oc3ccc(CC)cc3)c(C(F)(F)F)oc12 -0.69, CC(C)CC(=O)N1CCN(Cc2ccccc2Br)CC1 0.09, Cc1ccc(C(=O)CC2(O)C(=O)N(C(C)C)c3ccccc32)c(C)c1 (stereo not drawn) -0.29, CCOC(=O)c1c(C)oc2ccc(N(C(=O)c3ccccc3Cl)S(=O)(=O)c3cccc([N+](=O)[O-])c3)cc12 -0.28, CC(=O)N1CCc2cc(Br)cc(S(=O)(=O)NCCCN3CCCCCC3)c21 0.64, O=C(O)c1ccc(-n2cnnn2)cc1 1.04, O=C1C2C3c4ccccc4C(C(=O)O)(c4ccccc43)C2C(=O)N1c1ccccc1Cl (stereo not drawn) -0.65, COc1ccc2c(c1)c(C(=O)CNc1nc(C)c(C)s1)c(C)n2C -1, COc1cccc(NC(=O)Cn2cc(C(=O)C(F)(F)F)c3ccccc32)c1 -0.44, Cc1cccc(NC(=O)c2ccc(F)c(S(=O)(=O)N3CC(C)CC(C)C3)c2)c1 (stereo not drawn) -0.97, CC(=O)Nc1cc(C(=O)N(C)CCC#N)ccc1Sc1ccc(Cl)cc1 -1.08, C=CCOC(=O)C1=C(C)N=C2SCCC(=O)N2C1c1ccc(Br)cc1 (stereo not drawn) -1.08, O=C1COc2ccc(Cl)cc2N1 0.06, CCCn1c2ccccc2c2n[nH]c(=S)nc21 -0.86, C=CCC1(C#N)C(=S)NC(c2ccccc2)=C(C(=O)OCC)C1c1cccnc1 (stereo not drawn) 1.37, Cc1ccc(C2NC(=O)c3c(sc4c3CCCC4)N2)c(O)c1 (stereo not drawn) -1.13, CCOC(=O)c1sc(NC(=O)COc2ccc(C(C)C)c(C)c2)nc1C -0.5, O=C(O)CCNC(=O)Cn1cnc2sc3c(c2c1=O)CCCC3 1.62, O=C1NCCCCC1Nc1ccc(N2C(=O)CCCC2=O)cc1[N+](=O)[O-] (stereo not drawn) -1.9, COCCOC(=O)C1=C(C)NC(=O)NC1c1ccc(Br)s1 (stereo not drawn) -0.55, Cc1ccc(CNC(=O)CCSCc2cccc(Cl)c2)cc1 -0.79, Cc1noc(NS(=O)(=O)c2ccc(NC(=O)c3cccc(Br)c3)cc2)c1C 0.43, O=C(Nc1ncnc2sc3c(c12)CCCC3)c1ccccc1 0.41, CCN(CC)C(=O)C1c2cc(OC)c(OC)cc2C(=O)N(C)C1c1ccc(SC)cc1 (stereo not drawn) 0.35, COc1ccc(C=NCCC2(c3ccc(OC)cc3)CCOC(C)(C)C2)cc1 (stereo not drawn) -0.17, CCOC(=O)Cc1nnc(NC(=O)c2ccc([N+](=O)[O-])cc2)s1 -0.27, CCN1CCN(c2cc(C)c3cc(NC(=O)CCC4CCCC4)ccc3n2)CC1 -0.38, Cc1ccccc1CSC1=NCCN1C(=O)C12CC3CC(CC(C3)C1)C2 -0.58, NS(=O)(=O)c1ccc(CCNC(=O)c2ccc3c(=O)n(Cc4ccco4)c(=S)[nH]c3c2)cc1 0.48, O=C(O)COc1ccc(-c2cc(C(=O)O)c3cc(Br)ccc3n2)cc1 0.41, CC1CCC(NS(=O)(=O)c2ccc3c(c2)oc(=O)n3C)CC1 (stereo not drawn) -0.87, O=c1oc2ccc3ccccc3c2cc1-c1nc(-c2ccccc2)cs1 0.88, CC(C)c1ccc(NS(=O)(=O)c2ccc3[nH]cc(C(=O)NC4CCCC4)c(=O)c3c2)cc1 -2.24, CCOc1ccc(C(=O)Nc2cccc(-c3nc4cc(C)ccc4o3)c2)cc1Br -0.49, O=C(CCCn1c(=O)[nH]c2cc(Cl)ccc2c1=O)NCCc1c[nH]c2ccccc12 -0.02, Cc1ccc2nsnc2c1S(=O)(=O)Nc1ccc(Br)cc1 -1.76, CCn1c(SCC(=O)Nc2ccc(F)cc2)nc2c(c1=O)SC(C)C2 (stereo not drawn) -0.54, O=S1(=O)N=C(N2CCCCC2)c2ccccc21 2.63, C=CCOc1ccc(NC(=O)C(=O)NC(C)c2ccccc2)cc1 (stereo not drawn) 0.77, O=C(CN1CCN(Cc2cccc(Cl)c2)C1=O)NC1CCCCCCC1 0.45, CC1Cc2nc(SCC(=O)Nc3cccc(Cl)c3)n(C)c(=O)c2S1 (stereo not drawn) 0, COC(=O)Cn1c(=O)n(-c2ccccc2)c(=O)n1CC(=O)OC 1.19, COc1ccc(OC)c(C2Nc3cccc4cccc(c34)N2)c1 -0.45, Cc1ccc(Cl)cc1N1CCN(C(=O)CCCn2c(=S)[nH]c3cc4c(cc3c2=O)OCO4)CC1 1.87, O=C(NCc1ccccc1)c1ccc2c(=O)n(-c3ccccc3)c(=S)[nH]c2c1 0.39, O=C(Nc1c(C(=O)N2CCC(Cc3ccccc3)CC2)cnn1-c1ccccc1)c1ccc(Br)cc1 0.43, COc1ccc(NC(=O)Cn2c(=O)n(CCc3ccccc3)c(=O)c3c(C)c(C)sc32)cc1 2.83, CCCCSc1nnc2c(n1)OC(c1ccc3c(c1)OCO3)N(C(C)=O)c1ccccc1-2 (stereo not drawn) 0.17, Cc1cc(C)cc(NC(=O)CCCn2c(=S)[nH]c3ccccc3c2=O)c1 -1.99, Cc1cccc(N2CCN(C(=O)c3ccc4nc5ccc(Cl)cc5c(=O)n4c3)CC2C)c1 (stereo not drawn) 0.3, CCC(=O)N1CCc2cc(Br)cc(S(=O)(=O)N3CCCC(C(=O)N4CCN(c5cccc(C(F)(F)F)c5)CC4)C3)c21 (stereo not drawn) -0.33, O=[N+]([O-])c1ccc(N2CCCCCC2)c(S(=O)(=O)N2CCOCC2)c1 -0.01
